# LGR2 antag: blocks bursicon-induced cAMP signaling via Drosophila LGR2. inhibition, % at 9.99 µM. 380,000 compounds, 0.35% hits. HEK293 LGR2, CRE-luciferase, bursicon-stimulated, 4 h;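 active means drop in luminescence signal, shown as inhibition above about 50% in the replicate tests, limit read from the data, passing the limit was not always enough; inconclusive means probably only some replicates passing the limit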;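 further: agonist challenge used bursicon conditioned medium at about half maximal strength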
# LMP1 NFkB inh: inhibitors of Epstein-Barr LMP1-induced NF-kappaB reporter; LMP1-induced NF-kappaB luciferase reporter cells, luminescence; 350,000 compounds, 0.69% hits; inhibition, % at 12.5 µM; AID 504558; in the data active means inhibition above about 41%; inconclusive means no clear call, values can overlap the other calls;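 further: 0% = neutral control wells and 100% = reference inhibitor control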
# aDG glyco act: alpha-DG glycosylation activation; Pro5-aDG cells, alpha-DG glycosylation AlphaScreen (IIH6); 0% Pro5, 100% B10-LARGE cell signal; activation, % at 10 µM; 360,000 compounds, 0.22% hits;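 active means activation of at least 8% versus controls, or a plate z-score of at least 8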;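 further: Pro5 are CHO cells carrying HIG-tagged alpha-DG that lacks glycosylation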
# HSP90 refold inh: blocks HSP90-mediated luciferase refolding in reticulocyte lysate; Rabbit reticulocyte lysate, luciferase refolding luminescence, 3 h; inhibition, % at 5.6 µM; 290,000 compounds, 0.91% hits;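 active means inhibition above the screen-wide mean plus 3 SD, computed separately per campaign, cut at about 16% in these data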;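 further: 0% = DMSO wells and 100% = 60 µM geldanamycin wells; inhibitors lower the luminescence because luciferase stays unfolded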
# TROY signal inh: TROY signaling inhibition. Q293 LMP1-TROYcd NF-kB luciferase reporter, 4 h. inhibition, % at 10 µM. 360,000 compounds, 0.98% hits;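 active means compounds whose plate-normalised and pattern-corrected inhibition of the luciferase reporter signal at the single screening dose is 50% or more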
# TWEAK-Fn14 inh: inhibitors of TWEAK-Fn14 interaction signaling; TWEAK-stimulated Fn14 reporter cells, luciferase luminescence, 8 h; inhibition, % at 10 µM; 360,000 compounds, 2% hits; in the data active means inhibition above about 50%
# * marks the source's active call; other numbers are inactive results; ? = inconclusive; . = no result given; ! = not confirmed by another sample. The list is not random: actives were taken first. Their share in the collection is about 2.6%.
SMILES,LGR2 antag,LMP1 NFkB inh,aDG glyco act,HSP90 refold inh,TROY signal inh,TWEAK-Fn14 inh
COc1ccc(CCN(C)C(=O)c2cc(-c3ccccc3)nc3ccccc23)cc1OC,-18.3,-0.4,-0.2,-7.8,-16.3,-13.7
Cc1ccc(NC(=O)C[C@H]2CC[C@H]3[C@@H](COc4ccc(NC(=O)C(C)C)cc4C(=O)N3C)O2)cc1,-23.3,.,.,.,.,.
Cc1noc(C)c1COC(=O)c1cccc(S(=O)(=O)N2c3ccccc3CC2C)c1 (configuration not stated),.,10.3,0.8,6.2,18.7,52.8*
COc1cc(OC)cc(C(=O)N2CCCc3ccccc32)c1,-4.6,9.8,-0.1,5.8,40.6,51.7*
CCCCC(=O)N(C)c1c(C)nc2ccc(C(=O)N3CCCCC3)cn12,99.7*,.,0.0,.,-12.9,0.3
CCOC(=O)C1CCN(CC(=O)Nc2c(C(=O)OC)[nH]c3ccccc23)CC1,.,.,.,0.2,.,.
CCn1cnc2sc(C(=O)Nc3ccc4c(c3)OCO4)c(C)c2c1=O,.,-10.9,-0.1,-0.3,.,57.4*
Cc1ccc(S(=O)(=O)Nc2ccc3c(c2)C(=O)N([C@H](C)CO)C[C@H](C)[C@H](CN(C)S(=O)(=O)c2ccc(C)cc2)OCCCC[C@H](C)O3)cc1,34.0,.,.,.,.,.
CCCN(CCC)CCNC(=O)C1CCCN(S(=O)(=O)c2ccc3c(c2)oc(=O)n3C)C1 (configuration not stated),.,-1.3,0.0,0.9,-9.8,10.4
COc1ccc(C(=O)c2sc(Nc3ccccc3)c(C(=O)Nc3ccc(OC)c(OC)c3)c2N)cc1,.,1.1,0.2,0.7,-11.4,-19.3
C[C@@H]1CN([C@H](C)CO)C(=O)c2cc(-c3ccc(F)cc3)cnc2O[C@H]1CN(C)S(C)(=O)=O,11.7,.,.,.,.,.
O=C(C1CC1)N1C[C@@H]2N[C@H](C1)C2c1ccc(-c2cccc(F)c2)cc1 (some centres not stated),61.0*!,.,.,.,.,.
CCCNC(=O)c1ccc2snnc2c1,13.1,-5.1,0.0,-4.6,-0.2,-12.5
O=C(NCCc1ccncc1)[C@H]1N[C@H]2c3ccc(/C=C/c4ccccc4)c(=O)n3C[C@H]2[C@@H]1CO,6.9,.,.,.,.,.
C[C@H](NC(=O)C[C@H]1C[C@@H]2c3cc(NC(=O)C4CCOCC4)ccc3O[C@@H]2[C@@H](CO)O1)c1ccccc1,-12.6,.,.,.,.,.
CC(=O)OC(CC(=O)O)C[N+](C)(C)C (configuration not stated),4.8,-5.1,0.5,2.1,12.4,-20.5
COC(=O)c1cc(=O)n(-c2ccc(F)cc2)c(=Nc2ccc(F)cc2)s1,?,4.0,-0.4,-0.8,28.6,50.1*
Cc1onc(-c2c(F)cccc2Cl)c1C(=O)NCc1ccco1,.,2.3,-0.2,2.9,9.8,-13.6
O=C(Nc1cccc(Br)c1)c1ccc(Cl)c(S(=O)(=O)N2CCOCC2)c1,12.9,6.4,2.4,-1.2,45.4,77.2*
COc1ccc(C(=O)CN(CCC(=O)O)S(=O)(=O)c2ccc([N+](=O)[O-])cc2)cc1,-15.3,60.8*,0.1,.,-3.9,-12.9
COc1ccc(NC(=O)N2CCCC2C(=O)NCc2ccc(F)cc2)cc1 (configuration not stated),.,5.3,0.0,2.1,-12.9,0.6
COc1ccc(NC(=O)NCCN2CCc3ccccc3C2)cc1,15.0,82.0*,-0.2,-1.1,-20.9,-12.9
Cc1cc(C)c2c(N)c(C(=O)NN3CC(=O)N(c4ccccc4F)CC3=O)sc2n1,-14.9,-2.1,0.0,1.4,-3.5,103.2*
Cn1nnnc1Sc1ncnc2scc(-c3cccc4ccccc34)c12,2.7,5.0,0.3,.,29.3,60.2*
COc1ccc(CN(C)C[C@H]2OCCCC[C@H](C)Oc3ccc(NC(=O)Nc4cccc5ccccc45)cc3C(=O)N([C@@H](C)CO)C[C@@H]2C)cc1,-4.7,.,.,.,.,.
SMILES,LGR2 antag,LMP1 NFkB inh,aDG glyco act,HSP90 refold inh,TROY signal inh,TWEAK-Fn14 inh
CO[C@H]1CN(C)C(=O)c2cc(NC(=O)Nc3ccccc3F)ccc2OC[C@@H](C)N(CC2CC2)C[C@@H]1C,-6.5,.,.,.,.,.
O=C(/C=C\Nc1cccc(F)c1)c1cccs1,.,-49.8,0.0,0.5,-55.9,9.8
CC(NC(=O)/C=C/c1cnc2ccccc2n1)C12CC3CC(CC(C3)C1)C2 (configuration not stated),14.7,-6.5,0.6,-6.2,75.0*,76.8*
CCCCOC(=O)c1[nH]c2c(c1C)C(=O)CC(c1cc(OC)c(OC)c(OC)c1)C2 (configuration not stated),11.4,12.7,2.2,1.5,48.8,72.7*
O=C(/C=C\c1cccs1)c1c(O)ccc2ccc(=O)oc12,28.5,-10.8,-0.1,4.5,5.2,50.9*
CC(CNC(=S)Nc1cc(F)cc(F)c1)CSc1ccc(Cl)cc1 (configuration not stated),11.5,5.1,0.3,5.2,60.8*,23.5
COCC(=O)N1C[C@H](C)[C@@H](OC)CN(C)C(=O)c2cc(NC(=O)NC(C)C)ccc2OC[C@H]1C,10.6,.,.,.,.,.
Cc1ccc(-c2ccc([C@@H]3[C@H](CO)N4CCCCN(C(=O)Nc5ccccc5)C[C@@H]34)cc2)cc1,-4.5,.,.,.,.,.
C=CC(=O)N1C/C(=C/c2ccc(F)cc2)C(=O)/C(=C\c2ccc(F)cc2)C1,100.9*,88.7*,-0.4,.,78.6*,105.9*
COc1ccc(O)c(/C=N/Nc2nc(Nc3ccccc3)nc(-n3nc(C)cc3C)n2)c1,.,62.0*,-0.7,6.1,-28.4,59.7*
Cc1ccccc1S(=O)(=O)Nc1nc2ccccc2nc1N1CCc2ccccc2C1,-42.8,-5.7,0.0,-3.3,-1.4,21.0
CCOC(=O)Cc1cc(OC)c(OC)cc1Cc1cc(OC)c(OC)cc1CC(=O)OCC,.,-2.1,-0.2,0.6,8.6,79.6*
COc1ccc(-c2cnc(C(O)c3ccccc3)[nH]2)cc1 (configuration not stated),-66.9,.,-0.2,.,50.8*,24.6
CO[C@H]1CC[C@H]2CCN(C)C(=O)[C@H](C)[C@H](OC)CN(C)C(=O)c3cc(C#N)ccc3OC[C@@H]1O2,6.9,.,.,.,.,.
O=C(CN1C(=O)CCOc2ccccc21)Nc1ccc(Cl)c(S(=O)(=O)N2CCOCC2)c1,16.5,42.2*,0.0,.,-1.9,-16.8
CC1(C)CC(=O)C2=C(C1)NC1=C(C(=O)c3ccccc31)C2c1ccccc1 (configuration not stated),.,6.3,-0.2,-4.6,1.7,63.7*
CCOc1ccccc1NC(=O)c1nc(S(=O)(=O)Cc2ccccc2)ncc1Cl,3.3,-30.3,-0.7,3.9,74.8*,74.0*
Cc1cc(C)cc(NS(=O)(=O)c2ccc(-c3cnc(C4CC4)o3)cc2)c1,-26.4,18.2,0.4,4.9,56.3*,41.6
CCOC(=O)c1nn(-c2ccc(C)c(C)c2)cc1O,.,3.4,0.1,3.3,-19.1,23.4
CCCCCCc1cc2cc(S(=O)(=O)c3ccc(F)c(Cl)c3)c(=O)oc2cc1O,14.9,-0.4,1.0,4.1,58.1*,53.8*
Cc1c(C(=O)Nc2ccc(F)c(F)c2)oc2ccc(S(=O)(=O)N3CCCCC3)cc12,13.3,16.9,0.9,1.3,49.7,81.2*
NNC(=O)CSc1nc(-c2ccccc2)cn1-c1ccccc1,-7.6,7.1,0.0,3.5,72.3*,63.0*

# High-throughput results deposited in PubChem by several laboratories.
